These results are taken from PubChem BioAssay AID1220 (Sanford-Burnham Center for Chemical Genomics, 2008).

The whole screen tested about 190,000 compounds, of which about 1,300 (0.68%) were called active. This excerpt belongs to a sample that is enriched for actives. Values without a mark were called inactive. Cut-off read from the data, not from the text of the source: active = inhibition above about 50%; inactive = the rest.

Mannose-6-phosphate isomerase (Homo sapiens), sequence (P34949 whole entry, looked up): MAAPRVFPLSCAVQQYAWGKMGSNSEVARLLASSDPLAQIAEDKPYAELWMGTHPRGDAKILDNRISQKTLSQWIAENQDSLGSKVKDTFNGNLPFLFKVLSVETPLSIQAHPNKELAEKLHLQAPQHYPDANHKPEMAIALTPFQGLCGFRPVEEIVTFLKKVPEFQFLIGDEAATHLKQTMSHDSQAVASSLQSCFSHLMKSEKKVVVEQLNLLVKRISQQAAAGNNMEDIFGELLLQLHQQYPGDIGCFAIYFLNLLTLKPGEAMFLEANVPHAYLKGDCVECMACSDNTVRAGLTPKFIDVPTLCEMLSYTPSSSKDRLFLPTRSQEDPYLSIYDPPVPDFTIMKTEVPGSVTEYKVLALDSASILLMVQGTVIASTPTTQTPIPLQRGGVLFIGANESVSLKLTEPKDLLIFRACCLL

The assay addresses Mannose-6-phosphate isomerase (Homo sapiens) (UniProt P34949). Briefly: human PMI inhibitors, high substrate, primary screen, biochemical, fluorescence intensity, high mannose 6-phosphate (AID 1220). Particulars: recombinant PMI enzyme, coupled fluorescence intensity; at 20 µM; hits give high values.
In the case of `COc1ccc(CN=CC2=C(O)CNC2=O)cc1OC`, the inhibition is -8.2%. Under `N#Cc1nc(-c2ccc(Cl)cc2)oc1N1CCCCC1` stands -8.5%; under `Cc1cccc(N2C(=O)c3cccc(Oc4ccc(Cl)cc4)c3C2=O)c1`, 13.8%; under `Cc1nc2c(C(=O)NCc3ccc4c(c3)OCO4)c[nH]n2c(=O)c1Cl`, 7.8%. `COc1cc(C2C(C#N)=C(N)OC3=C2C(=O)CC(C)(C)C3)c([N+](=O)[O-])cc1OC` (configuration not stated): the inhibition was 49.6%. Under `CCCC(O)(c1ccc(Cl)cc1)C(CN1CCOCC1)c1ccccc1` (configuration not stated) stands 5.2%; under `O=c1[nH]c2cc([N+](=O)[O-])c(NCCO)c([N+](=O)[O-])c2[nH]1`, 3.7%. Under `COc1cc(N2CCCC2)c(OC)cc1/C=C1/NC(=S)NC1=O` stands 27.9%.

As for `CCN(CC)C(=O)Cn1cc(S(=O)(=O)CC(=O)NCCc2ccc(OC)c(OC)c2)c2ccccc21`, the inhibition was 20.4%. Regarding `O=C(NCC(=O)N1CCCC1)c1cccs1`, the inhibition is 2%. On to `CC(=O)Oc1cc2oc(=O)cc(C)c2cc1OC(C)=O`, for which the inhibition was 55.7% (active).

`CCOC(=O)c1nn(-c2ccc(F)cc2)c(C)c1C(C)=O`: the inhibition is -0.1%. Under `O=C(NCc1ccco1)c1cc2nc(C3CC3)cc(C(F)(F)F)n2n1` stands 8.5%; under `CCNc1ccc(C(=O)OCC)cc1NC(=O)c1cccc(S(=O)(=O)N(C)c2ccccc2)c1`, 50.1% (active). As to `CCOC(=O)C1CCCN(C(=S)NC2CCCCC2)C1` (configuration not stated), the inhibition is 2.4%. Next, `Cc1nnc(SCC(=O)c2ccc(C(C)C)cc2)s1`: 7.2%; `C=CCn1c(SCC(=O)Nc2cccc3ccccc23)nc(O)c(CC)c1=O`: -3.4%. Under `Cc1c(O)c(CN2CCCCC2)cc2c1oc(=O)c1ccccc12` stands 1.8%. For `COc1ccc(C(O)c2nccn2C)cc1` (configuration not stated), the inhibition was 9.1%. As for `CCN1C(=O)/C(=C/C=C2/Sc3ccccc3N2CCO)SC1=S`, the inhibition was 8.4%.

With `O=c1c(N2CCOCC2)nsnc1N1CCOCC1`, the inhibition is 53.3% (active).

Regarding `NC(=O)Cc1ccc(C(=O)c2ccccc2F)s1`, the inhibition is -7%.

For the compound `Cc1ccc(-c2cc(C)nc3nc(N)nn23)cc1`, the inhibition is 4.6%. Turning to `CCN(Cc1ccccc1)S(=O)(=O)c1cc(C(=O)c2c(N)n(C)c(=O)n(C)c2=O)ccc1OC`, the inhibition is 0.7%. Under `CN(C)c1ccc2c(=O)[nH][nH]c(=O)c2c1` stands 24.5%; under `CCN1C(=O)/C(=C/C=C2/SCCN2C)SC1=S`, 27.6%; under `CCNC(=S)Nc1cc(OCC)c(N2CCOCC2)cc1OCC`, 58% (active). Under `CCOC(=O)C1CCN(C(=S)Nc2cc(C)ccc2C)CC1` stands 7.3%; under `CCOC(=O)N1CCC(NC(=O)C2CCCN(c3nc4ccccc4o3)C2)CC1` (configuration not stated), 3.2%. Next, `Cc1nn(C)cc1C1C(C#N)=C(N)N(c2cccnc2)C2=C1C(=O)CCC2` (configuration not stated): 28.3%; `CN(C)/N=C/c1cc([N+](=O)[O-])ccc1O`: 9.8%. As for `COCCN=C1NN=C(c2cc(C)n(CC3CCCO3)c2C)CS1` (configuration not stated), the inhibition is 54.9% (active). Under `O=C(c1ccc2c3c(cccc13)CC2)C1CCCN(Cc2ccncc2)C1` (configuration not stated) stands -2.1%; under `Cc1nccn1Cc1cccc2ccccc12`, -0.7%; under `CCS(=O)(=O)NCCc1cc2cc(C)c(C)cc2[nH]c1=O`, 0.4%. Take `CC(C)N1CC=C2C(C#N)=C(N)C(C#N)(C#N)[C@H](c3ccoc3)[C@H]2C1`: the inhibition is 58.4% (active). Next, `COc1cc(C(=O)Oc2cc(C)cc(C)c2)cc(OC)c1OC`: 9.6%; `C#CCOCCOCCOCCNc1nc(N2CCN(C(=O)[C@H](CCC(=O)O)n3cc(C(N)Cc4ccc(O)cc4)nn3)CC2)nc(N2CCN(C(=O)[C@H](CCC(=O)O)n3cc(C(N)[C@H](C)CC)nn3)CC2)n1` (some centres not stated): -33.1%. Take `Cc1cc(C(F)F)n2nc(C(=O)Nc3ccccc3Br)nc2n1`: the inhibition was -3.5%. Next, `O=C(Nc1ccc2oc(-c3ccc(F)cc3)nc2c1)c1ccccc1F`: 1%; `CCN(C(=O)CN1CCN(c2ccc(OC)cc2)CC1)c1c(N)n(Cc2ccccc2)c(=O)[nH]c1=O`: 2.4%; `CC(/C=C/c1ccccc1)=N/NC(=O)CCC(=O)Nc1ccccc1C`: -55.7%. Regarding `O=C(/C=C/c1ccccc1Cl)Nc1ccncc1`, the inhibition is -5.1%. Under `CC(NS(=O)(=O)c1ccc(Br)cc1)C(c1cccs1)N1CCOCC1` (configuration not stated) stands 10.2%; under `O=c1c2c(-c3ccc([N+](=O)[O-])cc3)csc2nc2n1CCC2`, 28.9%. Next, `C/C(=C\C(=O)Nc1cc(C)on1)c1ccccc1`: 15.6%; `CCCC1C2CN(C(C)=O)CC=C2C(C#N)=C(N)C1(C#N)C#N` (configuration not stated): -10.2%; `O=C(NCc1ccc(Cl)cc1)c1ccc(-c2ccccc2C(F)(F)F)o1`: 2.3%. Regarding `Cc1noc(C)c1C(=O)Nc1sc2c(c1C(N)=O)CCC2`, the inhibition is 0.1%.

Take `Cc1ccc2c(c1)C(O)(CC(=O)c1ccc(C)s1)C(=O)N2` (configuration not stated): the inhibition is 4.5%. As for `O=C(Nc1ccc(F)cc1)c1cccc(N2C(=O)C3C4CCC(C4)C3C2=O)c1` (configuration not stated), the inhibition was 9.3%.

On to `S=C(Nc1ccc2nc(-c3ccccn3)c(-c3ccccn3)nc2c1)N1CCOCC1`, for which the inhibition is -7.8%. As to `Cc1c(C(=O)Nc2ccccc2)sc2nc[nH]c(=O)c12`, the inhibition is 8.6%. `CC1CCC(C(C)C)C(OP(=O)(c2ccc(N(C)C)cc2)C(O)c2cccnc2)C1` (configuration not stated): the inhibition was -4.5%.

With `COc1ccc(-c2cnc(N)nc2-c2ccc(OC)cc2O)cc1`, the inhibition was 11.9%.

With `COc1cccc(=O)c2c(C)n(-c3ccc(C(=O)O)cc3)c(C)c12`, the inhibition was -16.3%. As for `CC(CCc1ccccc1)NC(=O)CN1CCN(c2ccc(O)cc2)CC1` (configuration not stated), the inhibition was 65.2% (active).

As for `Cc1nc(-c2ccccc2)nc2[nH]c(C(C)C)cc(=O)c12`, the inhibition is 16.9%. For `CCCn1cc(S(=O)(=O)CC(=O)Nc2ccc(OC)cc2OC)c2ccccc21`, the inhibition was 56.6% (active).

`O=C(NCc1ccco1)/C(=C/C=C/c1ccccc1)NC(=O)c1ccco1`: the inhibition is 6%. In the case of `COc1ccc(NC(=O)c2ccco2)cc1NC(=O)c1ccco1`, the inhibition was 4.5%. For the compound `Cc1ccc2cc(CCNC(=O)Cc3cccs3)c(=O)[nH]c2c1`, the inhibition was -0.6%. Under `Cc1c(NC(=O)CN2c3cccc4cccc(c34)S2(=O)=O)c(=O)n(-c2ccccc2)n1C` stands 5%; under `COc1ccccc1N1CSC2=C(C#N)C(c3ccc(SC)cc3)CC(=O)N2C1` (configuration not stated), 7.1%; under `CC(C)C(=O)N(Cc1ccc(F)cc1)Cc1nc2ccccc2c(=O)[nH]1`, 4.6%.

In the case of `COC(=O)c1cccc(C(=O)Nc2ccc(F)cc2)n1`, the inhibition is 2.8%. Take `CCOC(=O)c1c(-c2ccco2)csc1N`: the inhibition is 57.9% (active).

The inhibition is the relative decrease from the control value, in per cent.
